This is part of a sample that, as a whole, favours compounds with a hit. Of some 83,000 tested, about 20% had one in any assay.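 Growth was measured after 48 h exposure to one concentration of compound in 96-well plates. Values under 10 count as active.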 Calls of active or inactive are those of the source.
Each molecule was assayed on LOX IMVI melanoma (assay: NCI-60 one-dose screen, 48 h (100 = growth as untreated, 0 = no growth, -100 = all killed)). Details: 10 µM unless noted.
With `COc1ccc(-c2nn(-c3ccccc3)cc2/C=C/C(=O)c2ccc(NC(=O)CCCCCCC(=O)NO)cc2)cc1` the growth was 90.4% (inactive).
With `O=C(NCCCNc1cc(-c2cn(-c3ccccc3)nc2-c2cccc(O)c2)ccn1)Nc1cccc(C(F)(F)F)c1` the growth was 8.34% (active).
For `Cc1[nH]nc2ccc(-c3nc4cnc(N5CCN(C)CC5)cn4c3Nc3ccc(F)cc3Br)cc12`, the growth was -10.4% (active).
`O=C(/C=C/c1cccc(O)c1)c1ccc(O)cc1` was tested, and the growth was 32.2% (inactive).
With `C#Cc1ccc(NC(=O)c2ccc(/C=C/C(=O)c3nccn3C)cc2)c(F)c1` the growth was -60.8% (active).
In the case of `O=C(Nc1ccc(F)cc1)c1cc(-c2ccc(F)cc2F)ccc1O`, the growth is reported as 4.96% (active).
For `Oc1ccc(CSc2nnc(-c3ccc(Oc4ccccc4)cc3)o2)c2cccnc12`, the growth was 19.8% (inactive).
`Cc1ccc(NC(=O)c2ccc(CN3CCN(C)CC3)c(C(F)(F)F)c2)cc1Oc1ccc(-c2[nH]nc3ncnc(N)c23)cc1` was tested, and the growth was -85.3% (active).
With `N#Cc1c(NC(=O)c2ccccc2C(F)(F)F)sc2c1CCC(=O)C2` the growth was 6.27% (active).
With `CCN(CC)c1ccc2cc(C(=O)NCCOCCOCCOCCn3cc(CCC(=O)Nc4ccc(C(=O)c5ccc(NC(=O)OC(C)(C)C)cc5)cc4)nn3)c(=O)oc2c1` the growth was 26.7% (inactive).
With `CS(=O)(=O)c1ccc(-c2nn(-c3ccccc3)cc2/C=N/NC(=O)c2ccncc2)cc1` the growth was 101% (inactive).
`Cc1ccc(S(=O)(=O)N/N=C/c2cn(-c3ccc(F)cc3)nc2-c2ccc(S(C)(=O)=O)cc2)cc1` was tested, and the growth was 100% (inactive).
`CS(=O)(=O)c1ccc(-c2nn(-c3ccccc3)cc2/C=C/C(=O)c2ccc(Br)cc2)cc1` was tested, and the growth was 67.5% (inactive).
For `O=C(NCCCNc1cc(-c2cn(-c3ccccc3)nc2-c2cccc(O)c2)ccn1)Nc1ccc(F)cc1`, the growth was 6.07% (active).
For `CN1C(=O)N(C)C2C1NN=c1s/c(=C\c3ccccn3)c(=O)n12` (stereo not drawn), the growth was 100% (inactive).
With `Fc1ccc(-c2cc3nc(C(Cl)Cl)nc(-c4cccs4)n3n2)cc1` the growth was 94.8% (inactive).
`COc1ccc([C@H]2c3[nH]c4ccccc4c3C[C@@H]3C(=O)N(C4CCN(Cc5ccccc5)CC4)CC(=O)N23)c(OC)c1` was tested, and the growth was 58.7% (inactive).
`Cn1ccnc1C(=O)/C=C/c1ccc(C(=O)Nc2ccc(NC(=O)CCNC(=O)c3csc(Br)n3)cc2)cc1` was tested, and the growth was 11.5% (inactive).
`Cc1nn(-c2ccccc2)cc1/C=N/Nc1nc(Nc2ccccc2)nc(Nc2ccc(S(N)(=O)=O)cc2)n1` was tested, and the growth was -25.7% (active).
With `COCCC[C@H]1O[C@@](O)([C@H](C)[C@@H]2CC(OC)C(O)/C=C(C)/C=C(C)/C=C(\C)C(OC3O[C@@H](C)[C@H](O)C(O)[C@@H]3O)C(C)/C=C(C)/C=C(OC)/C=C(\C)C(=O)O2)C(OC)C(O)[C@]1(C)O[C@H]1C[C@@H](O)[C@H](O[C@H]2C[C@](C)(O)[C@H](O)C(C)O2)C(C)O1` (stereo partly drawn) the growth was 76.4% (inactive).
For `COc1ccc(N2C(=O)c3cc(OC)c(OC)cc3NC2SCc2ccccc2)cc1` (stereo not drawn), the growth was 94.8% (inactive).
In the case of `Cc1cc2nc(C(Cl)Cl)nc(-c3ccco3)n2n1`, the growth is reported as 93.4% (inactive).
`COc1ccc(S(=O)(=O)NCCCNc2nccc(-n3cnc4ccccc43)n2)cc1` was tested, and the growth was 93.4% (inactive).
In the case of `O=C(NCCCNc1cc(-c2cn(-c3ccccc3)nc2-c2cccc(O)c2)ccn1)Nc1cc(C(F)(F)F)cc(C(F)(F)F)c1`, the growth is reported as 81.2% (inactive).
In the case of `Cc1ccc(NC(=O)c2ccc(CN3CCN(C)CC3)c(I)c2)cc1Oc1ccc(-c2[nH]nc3ncnc(N)c23)cc1`, the growth is reported as -86.5% (active).
For `Cc1ccc(-n2cc(/C=C/C(=O)c3ccc(S(C)(=O)=O)cc3)c(-c3ccc(S(C)(=O)=O)cc3)n2)cc1`, the growth was 74.5% (inactive).
`COc1cc(/C=C/C(=O)c2ccc(NC(=O)CSc3nnc(-c4ccc5nc(-c6ccccc6)[nH]c5c4)o3)cc2)cc(OC)c1OC` was tested, and the growth was 56% (inactive).
With `O=c1oc2ccc(-c3ccc(F)cc3F)cc2c(=O)n1-c1cccc(C(F)(F)F)c1` the growth was 0.939% (active).
For `C#CCOc1ccccc1C(Nc1ccccc1)c1nnnn1C1CCCCC1` (stereo not drawn), the growth was 95.4% (inactive).
For `NCCN1CCN(c2nc(-c3ccccc3)nc3nc(-c4ccccc4)oc23)CC1`, the growth was -90.6% (active).
For `CN1C(=O)N(C)C2Nn3c(s/c(=C\c4ccccn4)c3=O)=NC21` (stereo not drawn), the growth was 99.6% (inactive).
In the case of `CNC(=O)c1cc(N2CCc3cc(NC(=O)Nc4ccc(Cl)c(Cl)c4)ccc32)ccn1`, the growth is reported as 86.9% (inactive).
In the case of `NS(=O)(=O)c1ccc(-n2cc(CC=O)nn2)cc1`, the growth is reported as 98.9% (inactive).
With `COc1ccc(N)cc1C(=O)Nc1cccc(-c2cc(=O)c3c(OC)c(OC)c(OC)cc3o2)c1` the growth was 44.3% (inactive).
`O=C(CSc1nnc(-c2ccc(Cl)cc2)n1-c1ccccc1)Nc1ccc(F)cc1` was tested, and the growth was 49.2% (inactive).
`O=C(c1cccc(F)c1)n1ccc2cc(NC(=S)Nc3cccnc3)ccc21` was tested, and the growth was 99% (inactive).
With `O=C(O)c1ccc(-n2cc(CNc3ccc(Cl)cc3)c(-c3ccc(F)cc3)n2)cc1` the growth was 84.3% (inactive).
`CCC(CC)N1C(=O)/C(=c2\sc3n(c2=O)C2C(NN=3)N(CC)C(=O)N2CC)c2ccccc21` (stereo not drawn) was tested, and the growth was 17.9% (inactive).

— PubChem BioAssay (NCI)
